SARS PLP yeast – blocks SARS-CoV papain-like protease in a yeast assay; S. cerevisiae expressing SARS-CoV PLpro, growth rescue; Potency, µM (top dose mostly 32.9 µM), actives largely listed as activators; 330,000 compounds, 0.19% hits; AID 485353; calls by dose curve; further: nearly all actives have a fitted effect of over 55% in size
Pf growth 96h – P. falciparum growth inhibition at 96 hours. P. falciparum luciferase reporter growth, 96 h. Potency, µM (doses to about 28.7 µM), most hits filed as inhibitors. 320,000 compounds, 6.9% hits. AID 504834
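Erythrocytes infected with luciferase-expressing P. falciparum were dispensed at 2% hematocrit and 0.05% parasitemia (final), then incubated with compounds 96 hours at 37 C in 5% CO2. Luminescence after detection reagent addition reported growth.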
Pf growth 48h – inhibits P. falciparum growth in the first generation, 48 h | P. falciparum luciferase growth in erythrocytes, 48 h | Potency, µM (highest dose often 28.7 µM), actives largely listed as inhibitors | 310,000 compounds, 5.9% hits
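Here the parasites carry a stable luciferase gene and grow inside erythrocytes in Albumax-based RPMI medium with compound for one erythrocytic cycle. Activity is scored as loss of luminescent signal.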
HCV inhibitor – HCV inhibition; Huh7.5.1 HCVcc-Cre infection, luciferase reporter, 44 h; Potency, µM (top dose mostly 41.8 µM), usual class: inhibitors; 340,000 compounds, 3.4% hits
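Cells (1,000/well) were plated 4 h before compound, then infected with HCVcc-Cre virus (~0.5 moi). After 44 h further culture, infection was read as luciferase luminescence following a 15 min substrate incubation at room temperature.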
AMA1 RON2 block – AMA1-RON2 (P. falciparum) interaction inhibition; AlphaScreen AMA1-biotinylated RON2 peptide binding; Potency, µM (series often up to 58.2 µM), usual class: inhibitors; 360,000 compounds, 0.2% hits; further: nearly all actives have a fitted effect of over 45% in size
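AMA1 (3D7) with his tag at 25 nM final met compounds first, then biotinylated RON2 peptide at 25 nM; detection used donor plus acceptor beads, 10 µg/mL apiece, read by AlphaScreen after 30 min at room temperature.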
NS1 inh – influenza NS1 inhibition; AID 2326; 270,000 compounds, 0.4% hits; Potency, µM (titrated, usually from 46.1 µM); calls by dose curve; further: actives are rising curves; nearly all actives have a fitted effect of over 50% in size
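A cell-based growth assay was used: compounds that relieve NS1-induced slow growth of budding yeast raise OD600. Assay medium was yeast nitrogen base with ammonium sulphate and -URA supplement, pH 6.0, with 2% galactose.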
Numbers stand for hits; n = inactive; u = inconclusive; x = no result shown; ! = not active in a repeat; [ ] = dose if it differs, or a comment. Most compounds without a hit are left out; they make up all but 12% or so of the library. Unless noted, the call rests on the fitted dose curve; in most records, active means well fitted curve in the direction sought with a large enough effect; inconclusive means small, poorly fitted or top-dose-only effect, or another doubt; inactive means no such curve, though single readings can be large; an effect the other way counts as inactive or inconclusive.

SMILES	SARS PLP yeast	Pf growth 96h	Pf growth 48h	HCV inhibitor	AMA1 RON2 block	NS1 inh
COc1ccc(OCC(=O)NCCCCCCNC(=O)COc2ccc(OC)cc2)cc1	n	2.94µM	n	n	n	n
COc1ccc2nc(C)cc(Nc3ccccc3OC)c2c1	x	x	x	x	n	x
CCOc1ccc2ccccc2c1/C=N/NC(=O)CNC(=O)Cc1ccccc1	n	n	n	u	n	n
CNC(=O)Nc1ccc2snnc2c1	n	11.7µM	x	n	n	n
Oc1cccc(-c2nnc(-c3cccc(O)c3)nn2)c1	x	x	x	u	n	x
CC(C)n1nc(C(=O)Nc2cccc(S(=O)(=O)N3CCCCC3)c2)c2ccccc2c1=O	n	u	u	u	n	x
Cc1noc(C)c1CSc1nc2sc(C)c(C)c2c(=O)n1C1CCCC1	n	x	4.1µM	u	n	n
O=C(c1cccc(C(F)(F)F)c1)N1CCN(CCc2ccccc2)CC1	n	n	u	n	n	n
O=C(NCC1CCCO1)C(c1ccc(F)cc1)N(Cc1ccc(F)cc1)C(=O)Cn1nnc(-c2cccs2)n1 (stereo unspecified)	n	u	u	2.51µM	n	n
CCN(CC)CCN(Cc1cc2cc3c(cc2[nH]c1=O)OCO3)C(=S)NCC1CCCO1 (stereo unspecified)	n	14.7µM	n	n	n	n
O=C(CCc1nnc(CCCc2ccccc2)o1)NCCCC1CCCC1	n	n	n	n	n	n
CN(Cc1nc(Cc2ccccc2F)no1)Cc1cccc2ncccc12	n	n	u	11µM	n	n
Cc1ccc(NC(=O)COc2cccc(Oc3ccccc3)c2)cc1S(=O)(=O)N1CCOCC1	n	u	10µM	3.2µM	n[11.6 µM]	x
Cc1ccc(C2CC(c3cccs3)=NN2C(=O)CSc2nc(=O)n3ccc(C)cc3n2)cc1 (stereo unspecified)	n	u	8.28µM	n	x	x
CN(Cc1cnn(C)c1)Cc1nc(C(c2ccccc2)c2ccccc2)no1	n	n	u	n	n	n
Cc1nn(-c2ccccc2)c(C)c1/C=C/C(=O)OCC(=O)Nc1ccc(S(N)(=O)=O)cc1	n	n	n	n	n	x
CCC(=O)N(Cc1ccc(S(N)(=O)=O)cc1)C1CC(=O)N(c2ccccc2)C1=O (stereo unspecified)	n	u	n	n	n	x
CCOC(=O)c1cc(S(=O)(=O)NCC2CCN(Cc3cccc(C)c3)CC2)cn1C	n	n	n	n	n	n
O=C(Cc1csc(Nc2nc(=S)[nH]c3ccccc23)n1)N1CCN(c2cccc(Cl)c2)CC1	n	n	u	11.2µM	n	n
O=C(NN1CCOCC1)c1cccc2ccccc12	n	n	n	n	n	n
O=C(NCCO)C(=O)NCC1OCCCN1S(=O)(=O)c1cc(F)ccc1F (stereo unspecified)	n	n	n	x	n	n
CCCS(=O)(=O)NC(=O)C1(C)CCN(C(=O)COc2ccc(Cl)cc2Cl)C1 (stereo unspecified)	x	x	x	x	n	x
COc1cc(/C=N/NC(=O)c2ccc3nc[nH]c3c2)cc(OC)c1OC	n	u	u	n	n	n
O=C(N/N=C/c1ccc(-c2cccc([N+](=O)[O-])c2)o1)c1ccc([N+](=O)[O-])cc1	n	n	u	10µM	n	x
Nc1ccc2nc(-c3ccc(Cl)cc3)[nH]c2c1	n	u	x	n	n	n
SMILES	SARS PLP yeast	Pf growth 96h	Pf growth 48h	HCV inhibitor	AMA1 RON2 block	NS1 inh
CCCCn1c(N)c(N(CCOC)C(=O)c2cc(C)oc2C)c(=O)[nH]c1=O	n	n	n	n	n	x
CC1=Nc2cc(C(=O)NCCCOC(C)C)ccc2Sc2ccccc21	n	u	u	n	n	x
Cc1ccc(CN(C)C(=O)c2cc(COc3ccc(F)cc3Cl)on2)o1	n	n	0.0928µM	n	n	n
COc1ccc(N(C(=O)c2ccccc2C)S(=O)(=O)c2cccs2)cc1	n	8.3µM	u	u	n[2.32 µM]	u
O=c1c(-c2ccc(Br)cc2)coc2c(CN3CCOCC3)c(O)ccc12	n	u	2.62µM	u	n	n
CCCC(=O)N(C)c1nnc(-c2ccc(OC)cc2)s1	n	10.4µM	n	n	n	n
CN(C)CCN(C(=O)/C=C/c1cccs1)c1nc2ccc(F)cc2s1	n	10.4µM	n	n	n	n
CC(=O)Oc1ccccc1Cn1c(C)c(C(=O)NCc2ccccc2C(F)(F)F)sc1=O	x	x	x	x	n	x
CCc1ccc(C(C(=O)NCc2ccc(OC)cc2)N(CCOC)C(=O)Cc2cccs2)cc1 (stereo unspecified)	n	1.47µM	4.15µM	n	n	n
O=C(NC1CC1)C1=C[C@@H](c2c[nH]c3ccccc23)C[C@@H](OCc2ccc(CO)cc2)O1	n	u	n	n[8.37 µM]	n	n
O=C(Cn1ccc(NC(=O)OCc2ccccc2)nc1=O)NCc1ccc2c(c1)OCO2	n	n	n	n	n	x
CCCCn1c(N)c(N(CC(C)C)C(=O)c2cc3ccccc3cc2OC)c(=O)[nH]c1=O	x	x	x	n	n	x
COCCN(C(=O)Cc1cccs1)C(C(=O)NCc1ccc(OC)cc1)c1ccc(C)cc1 (stereo unspecified)	n	5.86µM	8.28µM	u	n	n
Cc1c(C(C)NC(=O)c2cc(COc3cccc4cnccc34)on2)cnn1C (stereo unspecified)	n	8.28µM	n	7.08µM	n	n
Cc1ccc(C(=O)OCC(=O)NC2CC2)cc1S(=O)(=O)N1CCOCC1	n	u	u	n	n	x
CC(C)(C)OC(=O)C[C@H]1C/C=C\C[C@H](CC(=O)N(CCO)Cc2ccccc2)C(=O)N[C@@H](Cc2ccccc2)COC1=O	n	x	x	n	n	x
O=C(N/C(=C\c1cccc([N+](=O)[O-])c1)C(=O)N1CCOCC1)c1cccc(Br)c1	n	u	u	n	n	n
COc1ccccc1N1CCN(C(=O)c2cc3cc(F)ccc3[nH]2)CC1	n	u	u	n	n	n
CC(C)c1ccc(NC(=O)c2ccc(-c3ccnn3C)c3ccoc23)cc1	x	x	x	x	n	x
Cc1[nH]c2ccccc2c1C(=O)C(=O)NCc1ccncc1	x	x	x	n	n	x
CCN(CC)c1ncnc2c1[nH]c1ccccc12	n	x	4.1µM	11µM	n	n
CSC1CCCCC1(O)CSc1nc2c(cc1C#N)CCCC2 (stereo unspecified)	n	n	9.3µM	u	n	n
CC(NC(=O)Nc1ccc(Cl)cc1)c1ccccc1 (stereo unspecified)	n	10µM	n	n	n	n
Cc1ccc(S(=O)(=O)N2CCC[C@H]2C(=O)NCc2ccccc2Cl)cc1	n	x	x	n	n	x
Cc1ccccc1NC(=O)c1nc(S(C)(=O)=O)ncc1Cl	n	13.1µM	n	u	n	n
Cc1cc(-c2nnc3n2N=C(c2ccccc2)CS3)n[nH]1	n	u	n	u	n	n
Cc1cc(C)c(O)c(-c2cc(C(=O)Nc3ccc(S(=O)(=O)N4CCOCC4)cc3)[nH]n2)c1	n	x	5.86µM	10µM	n	n
CC(=O)c1ccc2c3c(ccc([N+](=O)[O-])c13)CC2	x	x	x	x	n	x
CN1CCc2c(sc3c2c(=O)n(-c2ccccc2)c2nnc(SCc4ccc(F)cc4)n32)C1	x	x	x	n	n	n
O=C(NC1CCCCCC1)C1c2ccccc2C(=O)N1CCCN1CCOCC1 (stereo unspecified)	n	13µM	n	n	n	n

Bioassay records as filed in PubChem BioAssay.
